19 compounds from PubChem BioAssay AID493169 (National Center for Advancing Translational Sciences (NCATS), 2011) can be followed below.

Results filed as inconclusive are left out. Where a call stands in place of a potency, no number is given. Calls of active or inactive are those of the source. Calls come from the whole dose curve; as a rule, active = well fitted inhibition curve with a large enough effect; inconclusive = small, poorly fitted or top-dose-only effect; inactive = flat fitted curve, though single readings scatter.
Potency is the fitted concentration of half-maximal effect.

This assay is described as follows: CHOP2 Reporter Counterscreen Assay for Inhibitors of Ubiquitin-specific Protease USP2a.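 Note: activated enterokinase alone at 50 pM in a cell-free format rather than USP2a or CHOP2; nearly all actives have a fitted effect of over 55% in size.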 As to conditions: purified enterokinase, fluorogenic substrate, 485/531 nm; series mostly up to 38.3 µM. An excerpt:
NIH Molecular Libraries Probe Centers Network [MLPCN] NIH Chemical Genomics Center [NCGC] MLPCN Grant: XO1-MH079852-01 PI Name: Nicholson, Ben. Progenra Inc, Malvern, PA NCGC Assay Overview: Homeostasis of cellular proteins is maintained through a combination of synthesis and degradation. The pathway that accounts for the majority of protein degradation is the ubiquitin-proteasomal pathway. Ubiquitin (Ub) is highly conserved in all cells and the generation of a multi-Ub chain typically targets proteins for degradation by the proteasome. However, ubiquitination is highly reversible and dynamic. Deubiquitination, the reverse process, is catalyzed through the action of enzymes referred to as isopeptidases or deubiquitinating enzymes (DUBs). This group of enzymes is collectively responsible for maintaining adequate pools of free ubiquitin and regulating the ubiquitination status of cellular proteins. The class of DUBs referred to as the ubiquitin-specific proteases (USP) family functions endoproteolytically to cleave Ub chains from a wide range of protein substrates. USP2a deubiquitinates fatty acid synthase (FASN) which has recently been identified as an emerging oncology target. To identify inhibitors of USP2a a cell-free assay was employed. This assay is a counterscreen against the reporter enzyme used to measure USP2a activity in the primary qHTS assay. The reporter enzyme is a protease (enterokinase, EK; EC 3.4.21.9), which is activated when a Ub sequence is cleaved by USP2a. The counterscreen assay is performed in the same buffer and conditions as the primary USP2a coupled assay but uses fully activated EK alone. The assay gives a fluorescent read-out at excitation/emission wavelengths of 485/531. The assay was provided by Progenra, Inc. and has been licensed for sale by LifeSensors, Inc.
NCGC Assay Protocol: The assay buffer, prepared fresh at the day of the assay, contains 20mM Tris-HCl pH 8.0, 2mM CaCl2, 2mM beta-Mercaptoethanol, 0.05% CHAPS. 3uL of 100 pM EK (50 pM final) was dispensed into a medium-binding black solid Kalypsys 1,536 well plate using the Kalypsys dispenser. The assay plate was then pinned with 23nL compounds in DMSO with the Kalypsys pintool in columns 5-48 (0.3% final DMSO concentration). The negative control was buffer/DMSO only in column 3. The assay plate is incubated at RT for 30min. Subsequently, 3uL of reporter substrate (25nM final) were dispensed into the plate using the Kalypsys dispenser. Plates were read after 10 min at RT on a ViewLux (Perkin Elmer) plate reader using the following wavelengths: Ex 485nm /Em 531nm. Data were normalized to the AC100 inhibition (buffer alone). Concentration-response curves were fitted to the normalized data and the concentration-response curves were then classified based on curve quality (r2), response magnitude and degree of measured activity. The time zero reading was used to flag fluorescence artifacts.
Regarding `OC(c1ccncc1)(c1ccc(F)cc1)c1ccc(F)cc1`, the Potency entry was “inactive”. With `COc1ccc(S(=O)(=O)Cc2ccc(C(=O)N3CCC4(CC3)OCCO4)o2)cc1`, the Potency result was “inactive”. To `O=C(O)c1cccc2c1NC(C(=O)O)C1CC(Sc3ccccc3[N+](=O)[O-])C(Cl)C21` (centres undefined) belongs 10 µM (active). For `O=C1CC(=O)N(Cc2ccccc2)C(=O)N1CCCCCCN1C(=O)CC(=O)N(Cc2ccccc2)C1=O`, the Potency result is “inactive”. The entry for `Nc1ccc(S(=O)(=O)N2CCCCC2c2cccnc2)cc1` (centres undefined) is “inactive”; for `CC(C)N1C(=O)/C(=C/C=C/c2ccco2)C(=O)N(Cc2ccco2)C1=O` it is 7.94 µM (active). As for `Cc1nn(Cc2ccc(Cl)cc2Cl)c(Cl)c1C(=O)Nc1ccc(OC(F)F)cc1`, the Potency entry is “inactive”. Take `O=c1[nH]c(=O)n(Cc2ccc(F)cc2)c(O)c1C=NCCCn1ccnc1`: the Potency entry is “inactive”. Take `COc1ccc(NC(=O)c2c(C)nn(Cc3ccccc3Cl)c2Cl)cc1Cl`: the Potency result is “inactive”.

Turning to `CCCC1=C(C(=O)OCC)C2(C(=O)Nc3ccc(C)cc32)C(C#N)=C(N)O1` (centres undefined), the Potency result was “inactive”. Consider `O=C1NC(=S)N(c2ccccc2)C(=O)/C1=C/c1ccco1`, for which the Potency is 3.55 µM (active). To `FC(F)(F)c1ccc2c(c1)N(CCCN1CCN(CCCl)CC1)c1ccccc1S2` belongs “inactive”. As for `NC(N)=N/N=C/c1ccc(N(c2ccccc2)c2ccccc2)cc1`, the Potency was 8.91 µM (active). `Clc1ccc(C(c2ccc(Cl)cc2)n2cc[n+](CC(OCc3ccc(Cl)cc3Cl)c3ccc(Cl)cc3Cl)c2)cc1` (centres undefined): the Potency was 3.16 µM (active). Turning to `O=C1NC(=O)N(Cc2ccco2)C(=O)/C1=C/C=C/c1ccco1`, the Potency was 8.91 µM (active). The figure for `O=c1[nH]c(=S)n(Cc2ccco2)c(O)c1C=NCc1cccs1` is 8.91 µM (active). Turning to `O=C(COc1ccc(S(=O)(=O)N2CCOCC2)cc1)N1CCN(Cc2ccc3c(c2)OCO3)CC1`, the Potency entry is “inactive”.

Consider `CC(=Nc1ccc2c(c1)CCC2)c1c(O)n(C)c(=O)n(C)c1=O`, for which the Potency result is “inactive”.

For `O=C1NC(=O)[C@]2(Cc3ccccc3N3CCN(c4ccccc4)CC32)C(=O)N1Cc1ccccc1` (some centres undefined), the Potency was 10 µM (active).
